Assay results taken from PubChem BioAssay (EPA / NIEHS).
Results filed as inconclusive are left out. Activity calls are given as the source filed them. How the source made its calls, unless noted: active means hit-call score of the fitted dose curve at least 0.9, where 1 is the maximum; inactive means score below 0.9.

Legend:
[1] = BSK_LPS_PGE2: BioMAP Diversity Plus: LPS Assay for Prostaglandin E2 (PGE2) Biomarker Activity (AID 2283082); conditions: primary human HUVEC with PBMC; actives raise or lower the signal;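 on AC50: secreted prostaglandin E2 measured by ELISA in LPS-stimulated co-culture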
Method in brief: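 ELISA read-out of PGE2 from human umbilical vein endothelial cells co-cultured with peripheral blood mononuclear cells under LPS, 24 h post-dose. Gain or loss of signal scored relative to DMSO baseline.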

[2] = read-out: Macrophage colony-stimulating factor (MCSF), CSF1 (gene 1435); assay: BSK_LPS_MCSF: BioMAP Diversity Plus: LPS Assay for Macrophage colony-stimulating factor (MCSF) Biomarker Activity (AID 2283083); conditions: primary human HUVEC with PBMC; actives raise or lower the signal
Method in brief: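 Bidirectional fit versus DMSO of ELISA-measured M-CSF in co-cultured human umbilical vein endothelial cells and PBMC, sampled 24 h after dosing.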

[3] = read-out: Tissue Factor, F3 (gene 2152); assay: BSK_LPS_TissueFactor: BioMAP Diversity Plus: LPS Assay for Tissue Factor Biomarker Activity (AID 2283084); conditions: primary human HUVEC with PBMC; actives raise or lower the signal
Method in brief: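 Read-out: CD142 ELISA, 24 h. System: LPS-driven human endothelial/PBMC co-culture. Analysis: up- or down-signal fitted against DMSO.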

[4] = read-out: Tumor necrosis factor (Homo sapiens) (UniProt P01375); assay: BSK_LPS_TNFa: BioMAP Diversity Plus: LPS Assay for Tumour Necrosis Factor alpha (TNFa) Biomarker Activity (AID 2283085); conditions: primary human HUVEC with PBMC; actives raise or lower the signal;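 on AC50: TNFa protein level quantified by ELISA in the co-culture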
Method in brief: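 HUVEC/PBMC co-culture, LPS-stimulated; 24 h post-dose; TNFa by ELISA; gain or loss of signal fitted bidirectionally vs DMSO baseline.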

CD38, CD38 (gene 952) = assay: BSK_SAg_CD38: BioMAP Diversity Plus: SAg Assay for CD38 Biomarker Activity (AID 2283087); conditions: primary human HUVEC with PBMC; actives raise or lower the signal
Method in brief: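 Measures CD38 on a human endothelial/PBMC co-culture driven by SEB and TSST-1, 24 h after compound exposure, using ELISA with fluorescence detection; DMSO defines baseline for bidirectional curve fitting.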

CD40, CD40 (gene 958) = assay: BSK_SAg_CD40: BioMAP Diversity Plus: SAg Assay for CD40 Biomarker Activity (AID 2283088); conditions: primary human HUVEC with PBMC; actives raise or lower the signal
Method in brief: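 Endpoint derived by fitting increases or decreases versus DMSO controls. CD40 is detected by fluorescence ELISA in a human vascular co-culture of endothelium and PBMC at 24 h.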

CD69, CD69 (gene 969) = assay: BSK_SAg_CD69: BioMAP Diversity Plus: SAg Assay for CD69 Biomarker Activity (AID 2283089); conditions: primary human HUVEC with PBMC; actives raise or lower the signal;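 on AC50: cell surface CD69 protein quantified by ELISA with fluorescence detection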
Method in brief: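 HUVEC co-cultured with PBMC were dosed with chemical, and CD69 was measured by ELISA with fluorescence read-out 24 h later. Bidirectional curve fitting used DMSO as negative control and activity baseline.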

[5] = read-out: Monocyte Chemoattractant Protein-1 (MCP1), CCL2 (gene 6347); assay: BSK_SAg_MCP1: BioMAP Diversity Plus: SAg Assay for Monocyte Chemoattractant Protein-1 (MCP1) Biomarker Activity (AID 2283090); conditions: primary human HUVEC with PBMC; actives raise or lower the signal
Method in brief: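 Values derive from bidirectional fitting of ELISA-measured MCP1 against DMSO controls. Readings were taken 24 h after dosing human vascular endothelial cells co-cultured with peripheral blood mononuclear cells under superantigen stimulation.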

[6] = read-out: E-selectin (Homo sapiens) (UniProt P16581); assay: BSK_SAg_Eselectin: BioMAP Diversity Plus: SAg Assay for Eselectin Biomarker Activity (AID 2283091); conditions: primary human HUVEC with PBMC; actives raise or lower the signal
Method in brief: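 Endpoint values derive from bidirectional fitting relative to DMSO, using ELISA-measured E-selectin in a human vascular co-culture (umbilical vein endothelium plus PBMC) sampled 24 h after dosing.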

[7] = BSK_SAg_PBMCCytotoxicity: PBMC Cytotoxicity Assessment in the BioMAP Diversity Plus: SAg Assay (AID 2283093); conditions: primary human HUVEC with PBMC;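 further: PBMC viability measured as Alamar Blue reduction fluorescence at 546/580 nm; fitted both ways against DMSO so a hit may be loss or gain of signal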;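 on AC50: PBMC superantigen activated with SEB plus TSST-1 one hour after compound addition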
Method in brief: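 Alamar Blue reduction (6 h, 546/580 nm) reports PBMC cytotoxicity after 90 h superantigen activation (SEB, TSST-1; 20 ng/mL final each) with 1 h compound pre-treatment. Gain or loss of signal fitted versus DMSO.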

[8] = BSK_SAg_Proliferation: Cell Proliferation Assessment in the BioMAP Diversity Plus: SAg Assay (AID 2283095); conditions: primary human HUVEC with PBMC;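 further: relative cell number as total protein by SRB absorbance in sub-confluent culture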
Method in brief: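 HUVEC/PBMC co-culture, 96-well. TCA-fixed (10%), 0.1% SRB stain, A560 at 96 h. Protein content used as viability readout; bidirectional fitting vs DMSO control.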

[9] = BSK_SAg_SRB: Viability Assessment in the BioMAP Diversity Plus: SAg Assay (AID 2283096); conditions: primary human HUVEC with PBMC;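 further: cells read one day after compound addition; hits may be either gain or loss of signal compared with DMSO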
Method in brief: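 This overt-cytotoxicity endpoint quantifies protein in human endothelial/PBMC co-cultures at 24 h using SRB absorbance (560 nm) after trichloroacetic acid fixation. Values reflect signal change from the DMSO negative control, fitted bidirectionally.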

[10] = read-out: Monokine induced gamma interferon (MIG), CXCL9 (gene 4283); assay: BSK_SAg_MIG: BioMAP Diversity Plus: SAg Assay for Monokine induced gamma interferon (MIG) Biomarker Activity (AID 2283092); conditions: primary human HUVEC with PBMC; actives raise or lower the signal
Method in brief: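 HUVEC plus human PBMC co-culture, chemicals dosed and MIG (CXCL9) quantified by ELISA at 24 h. Bidirectional curve fitting against DMSO as negative control and baseline, so both gain and loss of signal count as activity.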

[11] = read-out: Interleukin-8 (IL8), CXCL8 (gene 3576); assay: BSK_SAg_IL8: BioMAP Diversity Plus: SAg Assay for Interleukin-8 (IL8) Biomarker Activity (AID 2283094); conditions: primary human HUVEC with PBMC; actives raise or lower the signal
Method in brief: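 HUVEC/PBMC co-culture, 24 h post-dose; IL-8 by ELISA. Gain or loss of signal fitted bidirectionally vs DMSO baseline.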

[12] = target: human CYP1A2, CYP1A2 (gene 1544) (UniProt P05177); assay: NVS_ADME_hCYP1A2: NovaScreen (NVS) CYP450-related Enzyme Activity (ADME) Assay for human CYP1A2 (AID 2283102; active means hit-call score of the fitted dose curve at least 0.9, where 1 is the maximum)
Method in brief: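 Inhibition scored as decrease in fluorescent product versus acetonitrile negative control. Enzyme: insect-cell recombinant human CYP1A2, substrate-specific, cell-free. Reading at 0.5 h; 10 uM duplicate initial screen with positive and negative controls on every plate.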

[13] = read-out: Vascular cell adhesion molecule 1 (VCAM1), VCAM1 (gene 7412); assay: BSK_LPS_VCAM1: BioMAP Diversity Plus: LPS Assay for Vascular cell adhesion molecule 1 (VCAM1) Biomarker Activity (AID 2283086); conditions: primary human HUVEC with PBMC; actives raise or lower the signal
Method in brief: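 ELISA read-out of VCAM-1 at 24 h post-dosing in an LPS-driven HUVEC/PBMC primary human co-culture; gain or loss of signal fitted bidirectionally against DMSO baseline. Cytotoxicity tracked in parallel cultures by SRB total-protein staining.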

[14] = target: human CYP1A1, CYP1A1 (gene 1543) (UniProt P04798); assay: NVS_ADME_hCYP1A1: NovaScreen (NVS) CYP450-related Enzyme Activity (ADME) Assay for human CYP1A1 (AID 2283100; active means hit-call score of the fitted dose curve at least 0.9, where 1 is the maximum)
Method in brief: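 Inhibition of recombinant CYP1A1 turnover was assessed fluorometrically in a biochemical format 1 h after compound exposure. Testing began at 10 uM in duplicate and progressed to concentration series reaching 20 uM, with on-plate positive and negative controls.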

[15] = target: human CYP2A6, CYP2A6 (gene 1548) (UniProt P11509); assay: NVS_ADME_hCYP2A6: NovaScreen (NVS) CYP450-related Enzyme Activity (ADME) Assay for human CYP2A6 (AID 2283099; active means hit-call score of the fitted dose curve at least 0.9, where 1 is the maximum)
Method in brief: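 Loss of fluorescence signal relative to acetonitrile vehicle reported CYP2A6 inhibition in a cell-free system using insect-cell-derived enzyme. Readings were taken at 0.5 h; top concentration in follow-up dose series was 20 uM.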

Measured: AC50

Sequence of Tumor necrosis factor (Homo sapiens) (P01375 whole entry, looked up): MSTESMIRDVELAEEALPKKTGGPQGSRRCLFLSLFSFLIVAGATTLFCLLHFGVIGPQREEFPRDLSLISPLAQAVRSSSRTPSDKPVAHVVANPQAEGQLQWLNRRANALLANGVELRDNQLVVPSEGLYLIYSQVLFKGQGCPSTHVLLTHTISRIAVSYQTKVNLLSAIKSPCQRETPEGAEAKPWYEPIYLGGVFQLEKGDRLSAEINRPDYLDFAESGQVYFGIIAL
Sequence of E-selectin (Homo sapiens) (P16581 whole entry, looked up): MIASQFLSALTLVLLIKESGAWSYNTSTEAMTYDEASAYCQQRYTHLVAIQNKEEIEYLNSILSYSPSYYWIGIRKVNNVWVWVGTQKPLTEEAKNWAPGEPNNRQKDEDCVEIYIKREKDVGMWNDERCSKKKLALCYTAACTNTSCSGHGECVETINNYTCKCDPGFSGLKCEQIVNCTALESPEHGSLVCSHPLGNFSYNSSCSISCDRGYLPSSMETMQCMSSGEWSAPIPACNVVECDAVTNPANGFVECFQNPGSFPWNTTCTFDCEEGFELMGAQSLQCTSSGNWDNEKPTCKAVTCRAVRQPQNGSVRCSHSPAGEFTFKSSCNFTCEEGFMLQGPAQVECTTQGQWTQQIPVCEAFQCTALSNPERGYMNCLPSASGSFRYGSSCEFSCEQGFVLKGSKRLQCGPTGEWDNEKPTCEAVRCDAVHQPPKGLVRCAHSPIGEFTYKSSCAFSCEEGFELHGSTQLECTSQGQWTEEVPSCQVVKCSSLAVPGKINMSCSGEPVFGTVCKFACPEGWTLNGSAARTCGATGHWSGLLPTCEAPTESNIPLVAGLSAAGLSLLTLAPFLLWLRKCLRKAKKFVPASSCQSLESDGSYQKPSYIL
Sequence of human CYP1A2, CYP1A2 (gene 1544) (P05177 whole entry, looked up): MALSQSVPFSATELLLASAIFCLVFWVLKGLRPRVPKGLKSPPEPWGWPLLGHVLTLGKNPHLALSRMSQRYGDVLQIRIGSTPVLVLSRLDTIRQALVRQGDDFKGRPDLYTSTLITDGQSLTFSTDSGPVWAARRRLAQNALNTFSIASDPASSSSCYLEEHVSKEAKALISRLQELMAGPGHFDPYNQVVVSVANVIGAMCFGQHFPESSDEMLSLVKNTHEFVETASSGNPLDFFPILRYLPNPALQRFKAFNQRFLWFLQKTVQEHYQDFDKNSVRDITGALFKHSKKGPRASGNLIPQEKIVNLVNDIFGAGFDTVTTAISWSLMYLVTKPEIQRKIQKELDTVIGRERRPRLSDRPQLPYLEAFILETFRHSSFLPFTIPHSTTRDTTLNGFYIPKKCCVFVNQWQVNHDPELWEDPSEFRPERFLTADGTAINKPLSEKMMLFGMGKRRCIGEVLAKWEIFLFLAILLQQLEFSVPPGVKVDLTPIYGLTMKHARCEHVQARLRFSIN
Sequence of human CYP2A6, CYP2A6 (gene 1548) (P11509 whole entry, looked up): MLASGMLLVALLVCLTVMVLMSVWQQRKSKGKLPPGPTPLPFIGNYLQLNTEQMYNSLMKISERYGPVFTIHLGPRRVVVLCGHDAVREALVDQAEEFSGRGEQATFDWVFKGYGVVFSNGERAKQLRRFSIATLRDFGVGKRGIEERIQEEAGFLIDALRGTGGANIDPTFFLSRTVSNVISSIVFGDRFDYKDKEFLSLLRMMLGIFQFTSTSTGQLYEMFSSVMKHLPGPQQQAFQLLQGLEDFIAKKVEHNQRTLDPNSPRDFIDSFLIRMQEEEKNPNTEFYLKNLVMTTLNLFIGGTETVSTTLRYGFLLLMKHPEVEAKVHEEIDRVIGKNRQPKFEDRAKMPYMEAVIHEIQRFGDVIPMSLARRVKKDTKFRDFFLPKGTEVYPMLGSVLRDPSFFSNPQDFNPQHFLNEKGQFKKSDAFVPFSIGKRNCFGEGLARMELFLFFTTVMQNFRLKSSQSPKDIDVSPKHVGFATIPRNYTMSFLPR
Sequence of human CYP1A1, CYP1A1 (gene 1543) (P04798 whole entry, looked up): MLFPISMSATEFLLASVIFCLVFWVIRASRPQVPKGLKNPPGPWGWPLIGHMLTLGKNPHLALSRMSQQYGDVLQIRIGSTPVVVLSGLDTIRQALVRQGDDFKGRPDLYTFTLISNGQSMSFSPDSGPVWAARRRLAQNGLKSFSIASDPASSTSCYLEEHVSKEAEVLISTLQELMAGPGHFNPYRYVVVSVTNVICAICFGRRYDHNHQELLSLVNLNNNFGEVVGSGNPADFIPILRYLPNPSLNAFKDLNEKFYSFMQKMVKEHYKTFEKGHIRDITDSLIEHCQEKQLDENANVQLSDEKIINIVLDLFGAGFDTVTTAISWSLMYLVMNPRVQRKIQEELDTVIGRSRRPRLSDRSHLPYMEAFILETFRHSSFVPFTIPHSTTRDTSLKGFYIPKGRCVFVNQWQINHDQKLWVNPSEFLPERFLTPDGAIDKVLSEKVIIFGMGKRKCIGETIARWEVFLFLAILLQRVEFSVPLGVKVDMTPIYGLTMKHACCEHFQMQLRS

Cc1ccc(N(C)C)cc1
inactive: [1] | [2] | [3] | [4] | CD38, CD38 (gene 952) | CD40, CD40 (gene 958) | CD69, CD69 (gene 969) | [5] | [6] | [7] | [8] | [9]

C=CCc1ccc(O)c(OC)c1
inactive: [2] | [3] | [4] | CD38, CD38 (gene 952) | CD40, CD40 (gene 958) | CD69, CD69 (gene 969) | [5] | [10] | [7] | [8] | [9]
active: [1] 0.542 µM | [6] 4.26 µM

CC1(C)CC(N=C=O)CC(C)(CN=C=O)C1 (stereo not given)
inactive: [1] | [2] | [3] | [4] | CD38, CD38 (gene 952) | CD40, CD40 (gene 958) | CD69, CD69 (gene 969) | [5] | [6] | [7] | [11] | [8] | [12]

O=C(OCCCCCOC(=O)c1ccccc1)c1ccccc1
inactive: [1] | [2] | [3] | CD38, CD38 (gene 952) | CD40, CD40 (gene 958) | CD69, CD69 (gene 969) | [5] | [6] | [10] | [7] | [9]
active: [4] 12.7 µM

COc1ccc(S(=O)(=O)N2C(=O)[C@@](c3ccccc3OC)(N3C[C@H](O)C[C@H]3C(=O)N(C)C)c3cc(Cl)ccc32)c(OC)c1
inactive: [1] | [3] | CD38, CD38 (gene 952) | [5] | [10] | [7] | [14]
active: [2] 32 µM | [13] 27 µM | CD40, CD40 (gene 958) 20 µM | CD69, CD69 (gene 969) 11.9 µM | [6] 20 µM

Cc1ccc(C)c(C)c1
inactive: [1] | [2] | [3] | [13] | CD38, CD38 (gene 952) | CD40, CD40 (gene 958) | CD69, CD69 (gene 969) | [5] | [6] | [10] | [7] | [11] | [9]

O=c1c(O)c(-c2ccc(O)c(O)c2)oc2cc(O)cc(O)c12
inactive: [2] | [3] | [13] | CD69, CD69 (gene 969) | [5] | [6]
active: [1] 32.8 µM | CD38, CD38 (gene 952) 29.9 µM | CD40, CD40 (gene 958) 36 µM | [7] 13 µM

FC(F)(F)C(F)(F)C(F)(F)C(F)(F)C(F)(F)C(F)(F)CCI
inactive: [1] | [2] | [3] | [4] | CD38, CD38 (gene 952) | CD40, CD40 (gene 958) | CD69, CD69 (gene 969) | [5] | [6] | [7] | [11] | [9]

CC1=C(/C=C/C(C)=C/C=C/C(C)=C/CO)C(C)(C)CCC1
active: [1] 0.574 µM | [2] 8.45 µM | [4] 5.39 µM | CD38, CD38 (gene 952) 32.7 µM | CD40, CD40 (gene 958) 26.4 µM | CD69, CD69 (gene 969) 20.9 µM | [5] 20.9 µM | [6] 12.8 µM
inactive: [3] | [10] | [7] | [11] | [15]
